Results taken from PubChem BioAssay AID492994 (Johns Hopkins Ion Channel Center, 2010).
Results with a measured potency or affinity are listed apart. Calls of active or inactive are those of the source.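 How the source made its calls: active means TRPC4 ion channel inhibited over 30% at some tested dose, with a fitted dose response curve; inactive means no inhibition or no dose response curve.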

target: Short transient receptor potential channel 4 (Mus musculus) (UniProt Q9QUQ5); experiment: TRPC4 inhibitor concentration-response, dose response, cell-based, HEK293 TRPC4/mu-opioid, DAMGO stimulus, Fluo-4 (AID 492994); details: HEK293 TRPC4/mu-opioid cells, Fluo-4 calcium flux, DAMGO-activated; series mostly up to 20 µM; fluorescence ratio, lower = inhibition: at the top concentration
Sequence (Q9QUQ5 whole entry, looked up): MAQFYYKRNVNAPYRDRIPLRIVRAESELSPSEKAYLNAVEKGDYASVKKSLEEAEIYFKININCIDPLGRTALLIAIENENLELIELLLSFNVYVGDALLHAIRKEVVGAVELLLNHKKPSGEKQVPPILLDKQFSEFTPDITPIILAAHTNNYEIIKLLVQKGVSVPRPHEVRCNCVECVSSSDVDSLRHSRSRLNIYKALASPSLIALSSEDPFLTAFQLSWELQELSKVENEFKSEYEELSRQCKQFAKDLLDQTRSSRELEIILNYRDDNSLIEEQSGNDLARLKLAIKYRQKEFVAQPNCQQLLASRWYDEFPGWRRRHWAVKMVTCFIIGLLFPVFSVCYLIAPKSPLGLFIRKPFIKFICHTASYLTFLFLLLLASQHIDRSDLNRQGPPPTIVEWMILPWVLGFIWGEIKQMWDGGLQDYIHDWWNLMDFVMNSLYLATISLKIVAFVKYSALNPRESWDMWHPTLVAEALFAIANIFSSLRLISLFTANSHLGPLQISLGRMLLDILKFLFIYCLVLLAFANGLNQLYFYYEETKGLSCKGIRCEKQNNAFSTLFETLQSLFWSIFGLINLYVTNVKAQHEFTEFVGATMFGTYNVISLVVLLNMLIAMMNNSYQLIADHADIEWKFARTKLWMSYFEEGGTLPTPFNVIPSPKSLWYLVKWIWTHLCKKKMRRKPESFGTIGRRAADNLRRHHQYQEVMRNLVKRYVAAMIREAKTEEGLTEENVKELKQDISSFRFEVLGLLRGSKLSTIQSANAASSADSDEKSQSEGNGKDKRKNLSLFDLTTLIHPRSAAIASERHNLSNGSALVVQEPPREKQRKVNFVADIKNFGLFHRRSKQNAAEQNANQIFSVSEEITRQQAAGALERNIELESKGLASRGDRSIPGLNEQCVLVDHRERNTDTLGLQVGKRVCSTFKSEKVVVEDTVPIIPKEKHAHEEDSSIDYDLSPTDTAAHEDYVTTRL

Fluorescence ratio, lower = inhibition, inactive:
Cc1ccnc(N2CCCCC2)c1 2.21
c1ccc(-c2cc(N3CCCC3)nc3ccccc23)cc1 2.49
c1ccc(-c2cc(N3CCCCC3)nc3ccccc23)cc1 1.76
COc1ccc(N2CCN(c3cc(C)c4ccccc4n3)CC2)cc1 47.1
CCc1ccc2nc(N3CCCCC3)cc(C)c2c1 -3.47
Cc1ccnc(N2CCCCCC2)n1 41.7
Cc1cc(N(C)CCN(C)C)nc2ccccc12 62.6
Cc1ccnc(N2CCCC2)c1 3
Cc1ccnc(N2CCCCCC2)c1 17.4
Cc1cc(N2CCCCC2)nc2c(C)cccc12 3.26
FC(F)(F)c1cc(N2CCCCCC2)nc2ccccc12 34.7
Cc1ccnc(N2CCCCC2)n1 3.26
c1ccc(-c2cc(N3CCCCCC3)nc3ccccc23)cc1 32.7
FC(F)(F)c1cc(N2CCCCC2)nc2ccccc12 2.73
Cc1cc(N2CCN(CC3CCCO3)CC2)nc2ccccc12 (stereo not given) 29.2
Cc1cc(N2CCCCCC2)nc2c(C)cccc12 26.7
Cc1cc(N2CCN(c3ccccc3C#N)CC2)nc2ccccc12 11.1
Cc1ccnc(N2CCCC2)n1 3.5
COc1ccccc1N1CCN(c2cc(C)c3ccccc3n2)CC1 5.63
FC(F)(F)c1cc(N2CCCC2)nc2ccccc12 3.76
